Compounds with a hit are over-represented: about 4.1% of the library has one in this group of screens.
hcDAF-12 act: H. contortus DAF-12 activation, primary screen; HEK293 hcDAF-12 lit1-tk-luc reporter, luminescence; 0% DMSO, 100% Δ7-dafachronic acid; activation, % at 6.8 µM; 1.4% of 370,000 active; AID 652067;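 active means activation above the mean of all tested compounds plus 3 SD, cut at about 5.5% in these data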
DAX1 inh-1: inhibits human nuclear receptor DAX1 | P51843 | HEK293 Gal4-DAX1 luciferase reporter, luminescence | inhibition, % at 6.75 µM | 0.99% of 340,000 active;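 active means inhibition above the mean over all tested compounds plus 3 SD, cut at about 4.2% in these data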;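 further: inhibition shows as a rise in luminescence from relieved DAX1 repression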
Target sequence (P51843 207-470 limits assumed): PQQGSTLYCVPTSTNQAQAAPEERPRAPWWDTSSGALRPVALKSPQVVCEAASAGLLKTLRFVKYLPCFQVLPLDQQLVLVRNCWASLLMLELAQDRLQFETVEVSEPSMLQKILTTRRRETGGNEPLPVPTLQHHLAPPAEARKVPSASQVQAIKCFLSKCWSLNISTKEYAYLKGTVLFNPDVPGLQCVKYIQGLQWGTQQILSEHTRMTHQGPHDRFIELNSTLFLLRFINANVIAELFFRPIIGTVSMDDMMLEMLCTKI
hgDAF12 agonist: hgDAF-12 agonism, primary luciferase screen; HEK293 GAL4-hgDAF12 UAS-luciferase reporter, agonist luminescence; normalized to butyrate control; activation, % at 6.8 µM; 1.8% of 370,000 active; AID 687014;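 active means activation above a cutoff set at the mean of all screened compounds plus 3 SD, cut at about 10% in these data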
ssDAF-12 act: S. stercoralis DAF-12 activation, primary screen | 1% of 370,000 active | HEK293 ssDAF-12/GRIP1 lit1-tk-luc reporter, luminescence; % of 3 µM dafachronic acid response | activation, % at 6.8 µM;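 active means activation above the mean over all tested compounds plus 3 SD, cut at about 0.9% in these data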
DAX1 inh-2: DAX1 (NR0B1) inhibition, primary screen; HEK293T StAR-luciferase reporter, SF-1/DAX-1 repression relief; inhibition, % at 6.8 µM; 1.1% of 370,000 active; AID 652010;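 active means inhibition above the mean over all tested compounds plus 3 SD, cut at about 3.6% in these data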;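 further: higher inhibition means more luminescence from relief of DAX-1 repression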
Numbers stand for hits; – = inactive; · = no result given.

SMILES	hcDAF-12 act	DAX1 inh-1	hgDAF12 agonist	ssDAF-12 act	DAX1 inh-2
CC(=NNc1ccc2ccccc2n1)c1ccccn1	–	·	–	–	–
CN(C(=O)CCc1cn(C)c2ccccc12)c1ccc(Oc2cccnc2)cc1	–	·	–	–	–
Nc1c(C(=O)O)cnc2c(-c3ccc(Cl)cc3)cnn12	6.4	–	12	1.0	–
Fc1ccccc1COc1ccc(Br)cc1CNCC1CCCO1 (stereo unspecified)	–	–	–	–	–
Nc1nc(SCc2ccccn2)c2ncn(C3CCCC3)c2n1	–	–	11	–	–
Cc1[nH]c2ccc(C(=O)NCCN3CCCCCC3)cc2c1C	–	–	–	–	–
NC(=O)C1CCN(C(=O)c2ccc(CS(=O)(=O)c3c(Cl)cccc3Cl)o2)CC1	–	6.9	–	–	–
CCCOc1ccc(Oc2nc(-c3ccncc3)nc3ccccc23)cc1	–	–	–	–	–
CN(Cc1nc2ccccc2c(=O)[nH]1)c1ccccc1	–	5.3	–	–	–
Cc1nc2ccc(OC(=O)c3ccccc3)cc2s1	–	–	–	–	–
COc1ccc(S[C@]2(C(=O)N3CCN(c4ncccn4)CC3)CC(=O)N(c3ccc(C#N)cc3)[C@@H]2c2ccc(OC)cc2)cc1	–	·	–	–	–
COc1ccccc1-c1cccc([C@@H]2C[C@H]3[C@H](CON3C)CN2C(=O)C(C)(C)C)c1	–	–	–	–	–
O=C(Cc1cnc2ncnn2c1)N1CCc2c([nH]c3ccccc23)C1c1ccccc1F (stereo unspecified)	–	–	–	1.7	–
O=C1CC(=O)C(n2cncn2)C(c2ccc(Cl)cc2)C1 (stereo unspecified)	–	5.8	–	–	–
Cn1cccc1C(=O)NCC1CCCCC1	–	–	–	–	–
O=C(CCCc1cccs1)Nc1nc2c(s1)CCCC2	–	–	–	1.0	–
C[C@@H]1CN([C@@H](C)CO)C(=O)c2cc(-c3cccnc3)cnc2O[C@H]1CN(C)C(=O)c1cccc(F)c1	–	6.5	–	–	–
O=C(N[C@H]1C[C@@H]2O[C@H](CO)CC[C@@H]2O[C@@H]1CCc1ccc(-c2cccnc2)cc1)c1cccc(F)c1	–	·	–	–	–
Clc1ccc2c(c1)[C@H]1OCC[C@H]1[C@@H](c1ccco1)N2	–	–	–	–	–
O=C(c1cc(-c2ccc(Cl)cc2)on1)N1CCOCC1	–	–	12	–	4.0
CC(C)Cn1nc(NC(=O)c2cccs2)c2cc3ccccc3nc21	–	5.5	–	–	–
Cc1cc(C)c(-c2nc3ccccc3s2)[nH]1	6.3	–	–	–	–
CN(Cc1cn(CC2CCCCC2)nn1)S(=O)(=O)c1ccccc1Br	–	·	–	–	–
CC(SC(C)C(=O)NN=Cc1cccc(F)c1)C(=O)NN=Cc1cccc(F)c1 (stereo unspecified)	–	–	–	–	–
CCCc1nc2ccc(C(=O)OC)cn2c1Cc1ccccc1	–	·	–	1.0	–
SMILES	hcDAF-12 act	DAX1 inh-1	hgDAF12 agonist	ssDAF-12 act	DAX1 inh-2
O=[N+]([O-])c1cc(-c2cnc3ccccc3n2)ccc1Oc1ccc(Cl)cc1	–	–	–	1.1	–
O=C(NC(=S)NCc1ccccc1)c1ccc(Br)o1	–	–	–	–	–
CCOC(=O)c1sc(NCc2ccco2)c(-c2nc3ccccc3s2)c1N	6.2	–	–	–	–
CCOC(=O)/C(C#N)=C/c1cn(CCC(=O)O)nc1-c1ccc(OC)cc1	–	6.6	–	–	–
CC(C)CC(=O)Nc1ccc(-c2cn3ccsc3n2)cc1	–	–	11	–	–
O=C(NCCCNC1CCCCC1)c1ccc(/C=N/O)nc1	–	–	–	1.5	–
Brc1ccccc1-n1nnc(-c2cnc3ccccc3c2)n1	17	–	13	3.5	5.2
Nc1[nH]c(C(=O)c2ccccc2)c(-c2ccccn2)c1C(=O)c1c[nH]c2ccccc12	–	·	–	1.3	–
O=C(O/N=C1/CCCc2occc21)c1ccccc1	–	–	–	–	–
CCOC(=O)c1sc(NC(C)=O)cc1C	–	–	–	–	–
C/C(=C\C(=O)Nc1cscc1C)C(=O)O	–	–	–	1.1	–
Cc1nn(Cc2ccccc2)c(Cl)c1C(=O)NCCc1ccccc1	–	–	11.3	–	3.8
O=C(CNC(=O)c1ccccc1F)OCc1csc(-c2ccccc2)n1	–	–	–	–	–
O=C(N/N=C/c1cc([N+](=O)[O-])ccc1Cl)c1cnccn1	–	5.1	–	–	–
CCc1ccc(-c2nc(CS(=O)CC(=O)NC3CC3)c(C)o2)cc1 (stereo unspecified)	–	–	–	–	–
Cc1cc(C(=O)N(C2CCCCC2)C2CCCCC2)no1	–	–	–	–	–
c1ccc(COc2ccc(OCCN3CCCCC3)cc2)cc1	6.0	–	–	–	–
Cc1nc2ccc(NC(=O)c3ccco3)cc2s1	–	–	12.1	–	–
CC(=O)Nc1ccc(NC(=O)C2CCCN2C(=O)Nc2ccccc2[N+](=O)[O-])cc1 (stereo unspecified)	–	–	–	–	–
COc1ccc(C(=O)NCc2ccc3c(c2)OCO3)c(OC)c1	–	–	–	–	–
COC(=O)c1cccc(NC(=O)c2cccc(-n3cnnn3)c2)c1	–	–	–	–	–
Cc1ccc(C2=NNC(=Nc3ccc(F)cc3)SC2)cc1	5.7	–	11	–	–
O=c1cc(-c2ccco2)oc2ccccc12	–	–	–	–	–
CC(=O)Nc1ccc2c(c1Br)Cc1ccccc1-2	–	–	12.8	–	–
C=CCOc1ccc(/C=C/C(=O)OCC(=O)N2CCN(C(C)=O)CC2)cc1	–	–	–	–	–
SMILES	hcDAF-12 act	DAX1 inh-1	hgDAF12 agonist	ssDAF-12 act	DAX1 inh-2
CC(C)(C)c1ccc(-c2nnc(SCC3CCCCO3)n2-c2ccc(Cl)cc2)cc1 (stereo unspecified)	–	·	–	–	–
COc1ccc(S(=O)(=O)NCc2ccc(C(=O)NCCN(C)Cc3ccccc3)cc2)cc1	–	·	–	–	–
COc1ccccc1Cc1c(-c2cccc(Br)c2)nc2ccc(C)cn12	–	·	12	1.2	–
CCCCNC(=O)C[C@@H]1C[C@@]2(C(=O)OCC)CCC=C2N(Cc2ccc(Cl)cc2Cl)C1=O	–	·	–	–	–
O=C(CSc1nnc(-c2ccccc2)n1-c1ccccc1)Nc1ccccc1-c1ccccc1	–	·	–	–	–
CC(=O)Nc1ccc(O)c(-c2nc3ccccc3s2)c1	–	–	14.4	–	–
Cc1csc(C(C#N)C(=O)c2cc3ccccc3o2)n1 (stereo unspecified)	–	–	–	–	3.9
CC(NC(=O)c1ccc(C#N)cc1)C1CC2CCC1C2 (stereo unspecified)	–	5.4	–	–	–
CCOCCCNC(=O)CNC(=S)N(Cc1ccccc1F)C1CCCCC1	–	–	–	–	–
